The text below walks through data of PubChem BioAssay (NCATS).

The structures appear in SMILES notation. Values without a mark were called inactive. Inconclusive results are not listed. Activity calls are given as the source filed them. The call rests on the fitted dose curve; in most records, active means well fitted curve in the direction sought with a large enough effect; inconclusive means small, poorly fitted or top-dose-only effect, or another doubt; inactive means no such curve, though single readings can be large; an effect the other way counts as inactive or inconclusive.

The target in assay [1] is Glutathione peroxidase 1 (Homo sapiens) (UniProt P07203). Description: Primary qHTS Assay for Inhibitors of Recombinant Selenoprotein Glutathione Peroxidase 1 (GPX1) (AID 1845191). Further: nearly all actives have a fitted effect of over 65% in size. Further: potency means the concentration at half of the fitted maximal effect. On activity, negative = inhibition: on the % scale 0 is the no-effect control and ±100 the full control effect. The procedure, abridged: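 GR-coupled assay: compounds preincubated 30 min at room temperature with GPX1, then reaction started with CHP; final 10 nM GPX1, 1 mM GSH, 0.5 mM CHP, 0.5 mM NADPH, 100 nM GR, 0.01% BSA, pH 7.5 Tris buffer. NADPH fluorescence (340/450 nm) read at 0 and 15 min.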

Assay [2] concerns the target Phospholipid hydroperoxide glutathione peroxidase GPX4 (Homo sapiens) (UniProt P36969). In words: Primary qHTS Assay for Inhibitors of Recombinant Selenoprotein Glutathione Peroxidase 4 (GPX4) (AID 1845192). Further: nearly all actives have a fitted effect of over 65% in size. On activity change, negative = inhibition: series mostly up to about 50 µM; on the % scale 0 is the no-effect control and ±100 the full control effect. The procedure, abridged:
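GR-coupled assay: recombinant GPX4 preincubated 30 min with compound at room temperature; final 200 nM GPX4, 1 mM GSH, 0.5 mM cumene hydroperoxide, 0.5 mM NADPH, 100 nM GR, 0.01% BSA, pH 7.5 Tris. NADPH fluorescence (340/450 nm) read at 0 and 15 min.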
For orientation: Quantitative high-throughput screening tests each substance at several concentrations.

Assay [3] has as its target Luciferin 4-monooxygenase (Photinus pyralis) (UniProt P08659). Description: Primary firefly luciferase (FLuc) qHTS assay for identification of artifact compounds. (AID 1845220). Further: nearly all actives have a fitted effect of over 60% in size.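 On activity change, negative = inhibition: series mostly up to about 54 µM; plate controls were DMSO vehicle for no effect and no enzyme for full effect.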 An outline of the steps: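 Enzymatic FLuc inhibition assay: compounds pre-exposed to luciferin/ATP (10 uM each) for 15 min, then purified P. pyralis enzyme at 10 nM added. Read-out: luminescence at 5 min.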

The nature of assay [4]: Primary fluorescence-based thiol-reactive (MSTI) qHTS assay for identification of artifact compounds. (AID 1845221). Further: nearly all actives have a fitted effect of over 65% in size. Further: potency means the concentration at half of the fitted maximal effect.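 On activity change, negative = thiol reactive: series mostly up to about 54 µM; thiol-reactive compounds lower the probe fluorescence signal.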 The procedure, abridged: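 Thiol-reactive compounds detected by quenching of 4 uM MSTI fluorescence (525/598 nm) after 1 h room-temperature dark incubation in PBS pH 7.4, 2% DMSO. qHTS titration; percent inhibition Hill-fitted against Acetyl-MSTI/MSTI controls.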

For assay [5], the system named is Nanoluciferase (engineered Oplophorus gracilirostris luciferase). In words: Primary Nanoluciferase (NLuc) qHTS assay for identification of artifact compounds. (AID 1845222).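 Further: NLuc secreted into diluted conditioned medium of S16 cells; series mostly up to about 54 µM; 0% = DMSO and -100% = no enzyme.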 The procedure, abridged:
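S16 cell supernatant NLuc, 1:55; cpds qHTS; 15 min RT dark; Nano-Glo substrate 1:100, 5 min; luminescence; Hill fit of % inhibition.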

The nature of assay [6]: Primary redox qHTS assay for identification of artifact compounds. (AID 1845223).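 Further: 0% = DMSO and 100% = reference compound.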 An outline of the steps: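 Amplex Red (25 uM) and HRP (250 mU/mL) in HBSS, with compounds for 15 min, then 250 uM DTT for 30 min, room temperature, dark. Fluorescence 525/598 nm read; normalized to DMSO and 10 uM DA3003; Hill fit.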

Sequence of Glutathione peroxidase 1 (Homo sapiens) (P07203 whole entry, looked up): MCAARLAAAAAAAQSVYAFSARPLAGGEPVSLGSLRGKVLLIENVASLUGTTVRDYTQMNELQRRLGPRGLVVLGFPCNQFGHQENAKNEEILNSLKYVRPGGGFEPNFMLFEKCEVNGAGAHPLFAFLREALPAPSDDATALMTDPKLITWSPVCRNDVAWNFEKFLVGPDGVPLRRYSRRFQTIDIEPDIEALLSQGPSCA
Sequence of Phospholipid hydroperoxide glutathione peroxidase GPX4 (Homo sapiens) (P36969 whole entry, looked up): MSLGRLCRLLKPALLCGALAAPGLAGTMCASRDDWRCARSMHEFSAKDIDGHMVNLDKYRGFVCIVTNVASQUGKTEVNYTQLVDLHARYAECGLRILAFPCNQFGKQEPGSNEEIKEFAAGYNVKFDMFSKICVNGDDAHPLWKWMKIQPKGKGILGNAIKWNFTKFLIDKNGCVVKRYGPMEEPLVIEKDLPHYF

Turning to `CC1(C)CCC2(C(=O)OC3OC(CO)C(O)C(O)C3O)CCC3(C)C(=CCC4C5(C)CCC(OC6OC(C(=O)O)C(OC7OC(CO)C(O)C(O)C7O)C(OC7OC(CO)C(O)C(O)C7O)C6O)C(C)(C)C5CCC43C)C2C1` (configuration not stated), the Potency entry in assay [1] and in assay [2] was “inactive” throughout. In assay [3], the activity change, negative = inhibition was -0.248% [at 11.6 µM]. Besides, the activity change, negative = thiol reactive in assay [4] is 123% [at 11.5 µM]. In addition, in assay [5], the activity, negative = inhibition was 1.02% [at 11.6 µM]. Besides, in assay [6], the redox activity (% of DA3003) is 10.6% [at 11.5 µM].

In the case of `CC12CCC(OC3OC(CO)C(O)C(OC4OC(CO)C(O)C(O)C4O)C3O)CC1=CCC1C2CCC2(C)/C(=C3/COC(=O)C3)CCC12O` (configuration not stated), the Potency result in assay [1], in assay [2], in assay [3], in assay [4], in assay [5] and in assay [6] was “inactive” in each case.

Take `Cc1nc2sc(C(=O)NCc3ccncc3)c(N)c2c(C)c1Cl`: in assay [1], the Potency is 12.8 µM (active). The Potency result in assay [2], in assay [3], in assay [4], in assay [5] and in assay [6] was “inactive” each time.

Consider `C[C@H](Nc1ncnc2nc[nH]c12)c1cc2ccc(F)cc2nc1-c1ccccn1`, for which the Potency result in assay [1], in assay [2], in assay [3], in assay [4], in assay [5] and in assay [6] was “inactive” in each case.

For `CC1=CCC(C(C)(C)O[C@@H]2O[C@H](CO[C@@H]3O[C@@H](C)[C@H](O)[C@@H](O)[C@H]3O)[C@@H](O)[C@H](O)[C@H]2O)CC1` (some centres not stated), the Potency entry in assay [1], in assay [2], in assay [3], in assay [4], in assay [5] and in assay [6] was “inactive” throughout.

Turning to `CC(C)(O)/C=C/CC(C)(O)C1C(O)CC2(C)C3CCC4C(C)(C)C(=O)CCC4(C)C3CCC12C` (configuration not stated), the Potency entry in assay [1], in assay [2], in assay [3], in assay [4], in assay [5] and in assay [6] was “inactive” each time.

On to `C[C@@H]1CCC2C(C)(C)[C@H](O)CC[C@]2(C)[C@@]12Cc1c(O)cc3c(c1O2)CNC3=O` (some centres not stated), for which the Potency result in assay [1], in assay [2], in assay [3], in assay [4], in assay [5] and in assay [6] was “inactive” in each case.

As for `COc1ccccc1NC(=O)OCC1CCN(C(=O)OC(C)(C)C)CC1`, the Potency result in assay [1], in assay [2], in assay [3], in assay [4], in assay [5] and in assay [6] was “inactive” throughout.

Consider `CC1(C)[C@@H](O)CC[C@]2(C)[C@H]3CC=C4[C@@H]5C[C@](C)(C(=O)O)CC[C@]5(C)CC[C@@]4(C)[C@]3(C)CC[C@@H]12`, for which the Potency result in assay [1], in assay [2], in assay [3], in assay [4], in assay [5] and in assay [6] was “inactive” in each case.

Turning to `O=S(=O)(c1ccccc1)c1cnc2c(N3CCNCC3)cccc2c1`, the Potency result in assay [1], in assay [2], in assay [3], in assay [4], in assay [5] and in assay [6] was “inactive” throughout.

Take `COc1ccccc1Oc1ccc(N(Cc2cccnc2)S(=O)(=O)CC(F)(F)F)cc1`: the Potency entry in assay [1], in assay [2], in assay [3], in assay [4], in assay [5] and in assay [6] was “inactive” each time.

For `COc1cc(O)c([C@@H](CC(=O)N2CC(C)CC(C)C2)c2ccc3c(c2)OCO3)c(OC)c1` (some centres not stated), the Potency result in assay [1], in assay [2], in assay [3], in assay [4], in assay [5] and in assay [6] was “inactive” in each case.

Consider `COC(=O)c1cc(OC)c(O[C@@H]2O[C@@H](C)[C@H](O)[C@@H](O)[C@H]2O)c(OC)c1`, for which the Potency entry in assay [1], in assay [2], in assay [3], in assay [4], in assay [5] and in assay [6] was “inactive” in each case.

As to `CNC12CC3C[C@@](C)(C1)C[C@](C)(C3)C2`, the Potency entry in assay [1], in assay [2], in assay [3], in assay [4], in assay [5] and in assay [6] was “inactive” in each case.

In the case of `O=C(N/N=C/c1ccc(O)c(O)c1)c1cc2ccccc2cc1O`, the Potency entry in assay [1], in assay [2], in assay [3], in assay [5] and in assay [6] was “inactive” each time. Besides, in assay [4], the Potency is 0.707 µM (active).

For `CC1=CC(=O)[C@]2(O[C@@H]3O[C@@H](C)[C@H](O)[C@@H](O)[C@H]3OC(=O)/C=C/c3ccccc3)C=CO[C@@H](O[C@@H]3O[C@H](CO)[C@@H](O)[C@H](O)[C@H]3O)[C@H]12`, the Potency entry in assay [1], in assay [2], in assay [3], in assay [5] and in assay [6] was “inactive” throughout. Further, in assay [4], the Potency is 2.51 µM (active).

Take `Clc1cc2c(NC3CCCC3)nnc(-c3ccncc3)c2cc1Cl`: the Potency entry in assay [1], in assay [2], in assay [3], in assay [4], in assay [5] and in assay [6] was “inactive” each time.

Consider `COc1cc(OC)c(/C=C/S(=O)(=O)Cc2ccc(OC)c(NCC(=O)O)c2)c(OC)c1`, for which the Potency entry in assay [1], in assay [2], in assay [3], in assay [5] and in assay [6] was “inactive” in each case. For the same compound, the Potency in assay [4] is 3.36 µM (active).

`COc1ncc2cc(C(=O)Nc3cc(C(=O)NCc4cccc(Cl)c4)ccc3Cl)c(=O)[nH]c2n1`: the Potency entry in assay [1], in assay [2], in assay [3], in assay [4], in assay [5] and in assay [6] was “inactive” each time.

Take `COC(=O)C1=CO[C@@H](O[C@@H]2O[C@H](CO)[C@@H](O)[C@H](O)[C@H]2O)[C@H]2[C@@H]1CC(OC)O[C@@H]2C` (some centres not stated): the Potency result in assay [1], in assay [2], in assay [3], in assay [5] and in assay [6] was “inactive” throughout. In addition, in assay [4], the Potency is 10.3 µM (active).

Take `Cc1ccc(C)c(OCCn2cc(C(=O)O)c3ccccc32)c1`: the Potency result in assay [1], in assay [2], in assay [3], in assay [4], in assay [5] and in assay [6] was “inactive” throughout.

For the compound `Cc1cc(C(=O)N2CCCCc3ccccc32)ccc1CNC(=O)N1CCC[C@H]1C(=O)N(C)C`, the Potency result in assay [1], in assay [2], in assay [3], in assay [4], in assay [5] and in assay [6] was “inactive” in each case.
